Experimental findings from PubChem BioAssay (NCATS) are described below.

Experiment [1] in a line: qHTS profiling for inhibitors of Plasmodium falciparum (3D7) proliferation (AID 743322).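 Note: infected erythrocytes exposed to compound for 72 h before lysis; 100% = DMSO vehicle wells and 0% = 0.29 µM artemisinin.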 To be noted: P. falciparum 3D7 proliferation; at 28.7 µM (top of the series) unless noted. In outline: (§1)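 Parasite DNA was quantified by SYBR Green I fluorescence (ex 485, em 535 nm) after overnight lysis in saponin/Triton buffer at room temperature. Cultures at 0.3% parasitemia and 2.5% hematocrit were first exposed to compound for 72 h at 37 C; signals were normalised to artemisinin (0.29 uM) and vehicle wells.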
In general terms: Quantitative high-throughput screening tests each substance at several concentrations.

Experiment [2] in a line: qHTS profiling for inhibitors of Plasmodium falciparum (DD2) proliferation (AID 743323). Conditions: lower = more inhibition; at 28.7 µM (top of the series) unless noted. In outline: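 Parasite DNA quantified by SYBR Green fluorescence (ex 485, em 535 nm) after saponin/Triton lysis and overnight dark incubation. Cultures: 0.3% parasitemia, 2.5% hematocrit, 72 h, 37 C; data scaled between DMSO and 0.29 uM artemisinin.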

Experiment [3] is described as follows: qHTS profiling for inhibitors of Plasmodium falciparum (HB3) proliferation (AID 743324; active = well fitted curve in the direction sought with a large enough effect; an effect the other way counts as inactive or inconclusive;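 note: 100% = DMSO vehicle wells and 0% = artemisinin-treated control wells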). Conditions: Plasmodium falciparum HB3 blood-stage proliferation; at 28.7 µM (top of the series) unless noted. Put shortly: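 SYBR Green fluorescence (485 ex/535 em) of lysed cultures, incubated overnight at room temperature in the dark, quantifies parasite DNA. Infected erythrocytes at 0.3% parasitemia and 2.5% hematocrit were exposed 72 h; values normalized to DMSO and 0.29 uM artemisinin controls.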

Experiment [4] is described as follows: qHTS profiling of the MIPE4 collection as inhibitors of Plasmodium falciparum (3D7) proliferation (AID 743344).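 Note: scaled between DMSO vehicle wells and 0.29 µM artemisinin as full inhibition.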 Conditions: P. falciparum 3D7 in erythrocytes, SYBR Green DNA fluorescence, 72 h; at 28.5 µM (top of the series) unless noted. Put shortly: as §1
Experiment [5] is described as follows: qHTS profiling of the MIPE4 collection as inhibitors of Plasmodium falciparum (DD2) proliferation (AID 743345). To be noted: P. falciparum Dd2 in erythrocytes, SYBR Green DNA, 72 h; at 28.5 µM (top of the series) unless noted. In outline:
as §1

Experiment [6] in a line: qHTS profiling of the MIPE4 collection as inhibitors of Plasmodium falciparum (DD2) proliferation (Rep 2) (AID 743346). Conditions: P. falciparum Dd2 in erythrocytes, SYBR Green DNA, 72 h; at 28.5 µM (top of the series) unless noted. In outline:
as §1

Experiment [7] is described as follows: qHTS profiling of the MIPE4 collection as inhibitors of Plasmodium falciparum (HB3) proliferation (AID 743347).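 Note: plate controls were DMSO vehicle wells for no effect and artemisinin wells for full effect.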 Conditions: P. falciparum HB3 in erythrocytes, SYBR Green DNA, 72 h; at 28.5 µM (top of the series) unless noted. In outline:
as §1

Experiment [8] can be described thus: Cell Proliferation Assay Versus the ED40515 IL2 Dependent ATL cell lines (AID 1053195; calls by dose curve). Conditions: ED40515 IL2-dependent ATL cells. In outline:
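CellTiter-Glo luminescence (15 min, RT) measured viability after 48 hours at 37C; cells were ED40515 +IL2, 1000/well, in phenol red-free RPMI with 5% FBS. Controls: DMSO and 9.2 uM bortezomib.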

Experiment [9] in a line: High-throughput drug toxicity screening in the BPDCN cell line Gen2.2 (AID 1224824).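 Note: cells exposed to compounds for 48 h before reading.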 Conditions: Gen2.2 BPDCN cells; at 45.8 µM (top of the series) unless noted. Put shortly: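 CellTiter-Glo luminescence after 48 h compound exposure of Gen2.2 cells; percent activity set with DMSO as 100% and bortezomib (9.2 uM final) as 0%. Cells seeded at 500 per well, RPMI + 10% FBS, 37 °C.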

A short description of experiment [10]: High-throughput drug toxicity screening in the BPDCN cell line Cal-1 (AID 1224825). To be noted: Cal-1 BPDCN cell viability, qHTS; at 45.8 µM (top of the series) unless noted. In outline:
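Percent activity derived from CellTiter-Glo luminescence, scaling DMSO to 100% and 9.2 uM final bortezomib to 0%. BPDCN Cal-1 cells (500/well, RPMI plus 10% FBS) incubated with compounds 48 hours at 37C before reading.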

A short description of experiment [11]: qHTS assay for measurement of the activity of small molecule inhibitors on Zika virus induced Caspase-3 activity in human iPSC derived neural progenitor cells (hNPCs) (AID 1224857; active = well fitted curve in the direction sought with a large enough effect; an effect the other way counts as inactive or inconclusive; note: % of control where 0% means no effect; nearly all actives have a fitted effect of over 65% in size). Put shortly: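 In medium with heparin 2 ug/ml and cyclopamine 2 uM, hNPCs (350 cells/well) received compound for one hour and then Zika virus at 2 FFU/cell; caspase activity was measured by Caspase-Glo 3/7 luminescence 6 h post-infection.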

Experiment [12] can be described thus: qHTS assay for measurement of the activity of small molecule inhibitors on Zika virus induced Caspase-3 activity in human astrocytoma cells (AID 1224859; active = well fitted curve in the direction sought with a large enough effect; an effect the other way counts as inactive or inconclusive;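 note: plate controls were ZIKV-infected untreated cells for no effect and uninfected cells for full effect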). Put shortly: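 A cell-based luminescent caspase-3/7 assay used SNB-19 cells infected with ZIKV (2 FFU/cell) for 6 h following 1 h compound pretreatment.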
The nature of experiment [13]: qHTS Screen of the MIPE 4.0 Collection Against Ewings Sarcoma (EW8) (AID 1259255; active = well fitted curve in the direction sought with a large enough effect; an effect the other way counts as inactive or inconclusive; note: nearly all actives have a fitted effect of over 35% in size; note: potency is the fitted concentration of half-maximal effect;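 for viability: 100% = DMSO-treated cells and 0% = medium-only wells without cells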). Put shortly:
(§2)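 Cells plated in serum-containing RPMI (5% FBS) and treated with compound dilutions for 48 h. Readout luminescent viability; normalization relied on vehicle (no inhibition) and media-only columns (full inhibition).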

A short description of experiment [14]: Identifying Small Molecule Inhibitors of Pancreatic Cancer Stem Cells (A2780, Spheroid) (AID 1259357; active = well fitted curve in the direction sought with a large enough effect; an effect the other way counts as inactive or inconclusive; note: potency is the fitted concentration of half-maximal effect;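 note: spheroids pre-formed over 14 days in stem cell medium on hydrogel; compound exposure lasted 48 h before the ATP luminescence read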). Conditions: Potency: A2780 spheroid viability. Put shortly:
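Spheroids grown 14 days in stem cell media on hydrogel-coated nonadherent plates; 2D lines seeded directly. Compounds added after 4 h attachment, 48 h at 37C, 5% CO2; CellTiter-Glo luminescence normalized to DMSO (no inhibition) and no-cell wells (full inhibition).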

Experiment [15] in a line: qHTS Screen of the MIPE 4.0 Collection Against Ewings Sarcoma (TC71) (AID 1259253; active = well fitted curve in the direction sought with a large enough effect; an effect the other way counts as inactive or inconclusive; note: potency is the fitted concentration of half-maximal effect; nearly all actives have a fitted effect of over 40% in size). In outline:
as §2

A short description of experiment [16]: qHTS Screen of the MIPE 4.0 Collection Against Ewings Sarcoma (TC32) (AID 1259256; active = well fitted curve in the direction sought with a large enough effect; an effect the other way counts as inactive or inconclusive; note: nearly all actives have a fitted effect of over 45% in size; note: potency is the fitted concentration of half-maximal effect). In outline: as §2
The nature of experiment [17]: qHTS Screen of the MIPE 4.0 Collection Against Ewings Sarcoma (RDES) (AID 1259252; active = well fitted curve in the direction sought with a large enough effect; an effect the other way counts as inactive or inconclusive; note: potency is the fitted concentration of half-maximal effect; nearly all actives have a fitted effect of over 35% in size). In outline:
as §2

Experiment [18] is described as follows: qHTS assay to identify small molecule inhibitors of chordoma cells - UCH-1 (AID 1259355; active = well fitted curve in the direction sought with a large enough effect; an effect the other way counts as inactive or inconclusive; note: % is set by controls: 0 for no effect and ±100 for the full control effect; nearly all actives have a fitted effect of over 55% in size). In outline: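 800 cells/well, overnight attach; compounds pinned at 15 concs, then auranofin/camptothecin/doxorubicin/rubitecan/topotecan combo added; 48hr 37 C, 5% CO2; CellTiter-Glo, 30min RT, luminescence.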
Experiment [19] can be described thus: qHTS assay to identify small molecule inhibitors of chordoma cells - UCH-2 (AID 1259356; active = well fitted curve in the direction sought with a large enough effect; an effect the other way counts as inactive or inconclusive; note: % is set by controls: 0 for no effect and ±100 for the full control effect).

Inconclusive results are not listed. Calls of active or inactive are those of the source. Unless noted, the rule behind the calls is not given here.

As to `CCOc1ccc(Cc2cc([C@@H]3O[C@H](CO)[C@@H](O)[C@H](O)[C@@H]3O)ccc2Cl)cc1`, the remaining parasite growth % (stronger effect = lower value) in experiment [1] turned out to be 46.7%. Further, the activity, percent of control in [2] turned out to be 101%. In [3], the remaining proliferation (% of control), lower = more inhibition turned out to be 112%. For the same molecule, in [4], the parasite growth, % of DMSO control is 136%. Further, the parasite growth remaining, % of DMSO control (lower = more inhibition) in experiment [5] was found to be 104%. Besides, in [6], the parasite growth, % of control (lower = inhibition) is 103%. This molecule also returned a growth, % of control in experiment [7] of 505%. The Potency in [8] was 4690 nM (active). In [9], the cell viability, % of control (lower = more cytotoxic) worked out at 55.1%. This molecule also displayed a viability (% of control) in experiment [10] of 19.9%. The Potency entry in [11], in experiment [12], in experiment [13] and in experiment [14] was “inactive” each time.

Consider `O=C1[C@H](Cc2ccc(O)cc2)N2C(=O)CCN(C(=O)NCc3ccccc3)[C@H]2CN1Cc1cccc2ccccc12`, for which the remaining parasite growth % (stronger effect = lower value) in experiment [1] came to 32.3%. The activity, percent of control in experiment [2] is 43.6%. The remaining proliferation (% of control), lower = more inhibition in experiment [3] is -0.183%. Further, in [4], the parasite growth, % of DMSO control is 5.06%. Also, in experiment [5], the parasite growth remaining, % of DMSO control (lower = more inhibition) was 56%. Besides, the parasite growth, % of control (lower = inhibition) in experiment [6] worked out at 40.6%. Further, the growth, % of control in experiment [7] is 12.1%. Also, the Potency is 8330 nM (active) in [8], 2960 nM (active) in experiment [15], 2640 nM (active) in [13] and 1870 nM (active) in experiment [16]. Further, the cell viability, % of control (lower = more cytotoxic) in [9] was found to be 6.07%. Besides, the viability (% of control) in experiment [10] turned out to be 31.2%. The Potency result in experiment [11] and in [12] was “inactive” each time.

`O=c1ncn2nc(Sc3ccc(F)cc3F)ccc2c1-c1c(Cl)cccc1Cl`: in experiment [1], the remaining parasite growth % (stronger effect = lower value) was 32.8%. Besides, the remaining proliferation (% of control), lower = more inhibition in experiment [3] is 23.8%. This molecule registered a parasite growth, % of DMSO control in [4] of 17.6%. Besides, the parasite growth remaining, % of DMSO control (lower = more inhibition) in [5] was 76.3%. For the same molecule, the parasite growth, % of control (lower = inhibition) in experiment [6] came out at 18.7%. The growth, % of control in experiment [7] came to 13.6%. The values for the Potency in experiment [8], in experiment [17] and in [14] were 16600 nM (active), 20900 nM (active) and 14800 nM (active), respectively. In addition, the cell viability, % of control (lower = more cytotoxic) in experiment [9] was 98.9%. The molecule also registered a viability (% of control) in experiment [10] of 45.3%. Moreover, the Potency entry in experiment [11], in experiment [12] and in experiment [16] was “inactive” throughout.

For the molecule `Nc1nc2[nH]cc(CCc3ccc(C(=O)N[C@@H](CCC(=O)O)C(=O)O)cc3)c2c(=O)[nH]1`, the remaining parasite growth % (stronger effect = lower value) in [1] was 14.6%. Further, in [2], the activity, percent of control worked out at 10.6%. The remaining proliferation (% of control), lower = more inhibition in [3] was determined as 4.66%. In addition, in [4], the parasite growth, % of DMSO control came to 55.6%. Also, the parasite growth remaining, % of DMSO control (lower = more inhibition) in experiment [5] was determined as 48.3%. In addition, the parasite growth, % of control (lower = inhibition) in [6] is 26.3%. For the same molecule, the growth, % of control in [7] amounted to 139%. Further, the Potency was 29.6 nM (active) in experiment [8], 264 nM (active) in experiment [15] and 662 nM (active) in experiment [16]. Also, the cell viability, % of control (lower = more cytotoxic) in experiment [9] was 115%. In experiment [10], this molecule gave a viability (% of control) of 37.4%. Also, the Potency entry in experiment [11], in [12], in experiment [18] and in experiment [14] was “inactive” throughout. Besides, the molecule was classed as inactive in experiment [19].
